The source of these data is PMC7862700, “An all-to-all approach to the identification of sequence-specific readers for epigenetic DNA modifications on cytosine”.

Common to all, as to assay: DAPPL (digital affinity profiling via proximity ligation, sequencing); 10 mM Tris-HCl pH 7.5, 50 mM NaCl, 1 mM DTT, 4% glycerol, room temperature, 30 min; GST-TFs on glutathione beads, 16-mer random dsDNA library, 0.1% formaldehyde crosslink after washing; high values mean tight binding
One assay concerns the target T1, FEV (Homo sapiens, UniProt Q99581 1-238).
T1 sequence: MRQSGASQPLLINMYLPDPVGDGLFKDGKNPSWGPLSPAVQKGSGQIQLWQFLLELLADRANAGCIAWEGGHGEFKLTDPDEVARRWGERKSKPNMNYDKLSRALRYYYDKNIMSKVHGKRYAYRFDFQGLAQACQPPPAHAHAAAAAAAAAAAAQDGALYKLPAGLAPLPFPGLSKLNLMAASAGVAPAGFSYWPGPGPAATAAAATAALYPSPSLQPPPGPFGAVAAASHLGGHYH
To be noted: protein: recombinant; tags: N-terminal GST; dsDNA, one strand shown. The gist of the method: (§1)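 Beads coated with glutathione captured GST-fused human transcription factors that had been expressed in yeast, and the factors were then given DNA barcodes and pooled with a tag-only sample. The pools were incubated with 200 nmole of a random double-stranded 16-mer DNA library in Tris/NaCl/DTT/glycerol buffer for 30 min at room temperature, washed, crosslinked with 0.1% formaldehyde and proximity-ligated with BsaI/T4 ligase at 37 °C for 1 h. PCR amplification and Illumina NextSeq500 sequencing came last. Binding signal is each hexamer's read frequency for a factor divided by its frequency for the tag-only sample.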

A further assay concerns the target ETV5 (Homo sapiens, UniProt P41161 1-510). To be noted: protein: recombinant; tags: N-terminal GST; dsDNA, one strand shown. The gist of the method: as §1
In another assay the target is HSF1 (Homo sapiens, UniProt Q00613 1-529). The following applies: protein: recombinant; tags: N-terminal GST; chain copies: 3; dsDNA, one strand shown. Put shortly: as §1
For a further assay, the target named is T2, SPIC (Homo sapiens, UniProt Q8N5J4 1-248).
T2 sequence: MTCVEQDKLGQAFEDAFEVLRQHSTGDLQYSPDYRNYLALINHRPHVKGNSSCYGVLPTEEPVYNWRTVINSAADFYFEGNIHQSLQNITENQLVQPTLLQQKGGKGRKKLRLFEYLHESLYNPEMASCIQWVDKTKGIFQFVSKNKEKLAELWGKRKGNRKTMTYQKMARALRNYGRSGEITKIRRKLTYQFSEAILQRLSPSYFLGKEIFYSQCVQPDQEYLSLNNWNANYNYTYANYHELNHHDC
To be noted: protein: recombinant; tags: N-terminal GST; dsDNA, one strand shown. Put shortly:
as §1

A further assay addresses ELF4 (Homo sapiens, UniProt Q99607 1-663). The following applies: protein: recombinant; tags: N-terminal GST; dsDNA, one strand shown. Put shortly: as §1
The target in a further assay is T3, ELK4 (Homo sapiens, UniProt P28324-2 1-405).
T3 sequence: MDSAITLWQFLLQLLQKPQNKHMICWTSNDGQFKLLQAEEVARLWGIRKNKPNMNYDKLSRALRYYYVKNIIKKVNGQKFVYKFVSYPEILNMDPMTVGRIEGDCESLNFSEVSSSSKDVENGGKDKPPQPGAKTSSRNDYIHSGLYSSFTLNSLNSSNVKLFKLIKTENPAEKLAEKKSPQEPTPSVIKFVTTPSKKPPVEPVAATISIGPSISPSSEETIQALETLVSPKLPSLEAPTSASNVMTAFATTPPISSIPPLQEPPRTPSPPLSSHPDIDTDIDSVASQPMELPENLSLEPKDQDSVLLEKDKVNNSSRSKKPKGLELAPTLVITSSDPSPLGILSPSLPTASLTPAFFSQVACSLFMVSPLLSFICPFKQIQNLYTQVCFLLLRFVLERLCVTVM
The following applies: protein: recombinant; tags: N-terminal GST; dsDNA, one strand shown. The gist of the method: as §1

The target of the next assay is T4, ETV2 (Homo sapiens, UniProt O00321 1-342).
T4 sequence: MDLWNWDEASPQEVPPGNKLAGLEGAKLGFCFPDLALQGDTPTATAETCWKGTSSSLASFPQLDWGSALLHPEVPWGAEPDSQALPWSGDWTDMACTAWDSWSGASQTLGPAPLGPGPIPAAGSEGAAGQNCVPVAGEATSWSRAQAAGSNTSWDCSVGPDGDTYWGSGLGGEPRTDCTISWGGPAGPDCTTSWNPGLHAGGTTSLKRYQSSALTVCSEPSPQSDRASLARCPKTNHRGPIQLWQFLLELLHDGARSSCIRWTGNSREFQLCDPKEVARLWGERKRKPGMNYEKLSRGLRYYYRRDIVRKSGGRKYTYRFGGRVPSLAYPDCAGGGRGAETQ
To be noted: protein: recombinant; tags: N-terminal GST; dsDNA, one strand shown. The gist of the method:
as §1

Another assay deals with T5, ELF3 (Homo sapiens, UniProt P78545 1-371).
T5 sequence: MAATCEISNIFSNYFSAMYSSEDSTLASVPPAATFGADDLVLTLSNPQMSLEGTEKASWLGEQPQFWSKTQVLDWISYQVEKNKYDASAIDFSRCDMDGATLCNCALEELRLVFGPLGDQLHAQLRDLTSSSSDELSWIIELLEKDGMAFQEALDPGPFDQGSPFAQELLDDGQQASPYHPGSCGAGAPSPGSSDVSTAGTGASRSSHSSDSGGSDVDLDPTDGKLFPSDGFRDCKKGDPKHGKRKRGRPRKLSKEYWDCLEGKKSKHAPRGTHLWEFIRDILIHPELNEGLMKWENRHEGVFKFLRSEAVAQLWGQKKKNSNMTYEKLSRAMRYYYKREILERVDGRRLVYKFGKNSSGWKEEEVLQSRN
The following applies: protein: recombinant; tags: N-terminal GST; dsDNA, one strand shown. Put shortly:
as §1

A further assay addresses CRX (Homo sapiens, UniProt O43186 1-299). The following applies: protein: recombinant; tags: N-terminal GST; dsDNA, one strand shown. The gist of the method: as §1
Another assay addresses ETV1 (Homo sapiens, UniProt P50549 1-477). The following applies: protein: recombinant; tags: N-terminal GST; dsDNA, one strand shown. Put shortly:
as §1

The target of a further assay is T6, ERF (Homo sapiens, UniProt P50548 1-548).
T6 sequence: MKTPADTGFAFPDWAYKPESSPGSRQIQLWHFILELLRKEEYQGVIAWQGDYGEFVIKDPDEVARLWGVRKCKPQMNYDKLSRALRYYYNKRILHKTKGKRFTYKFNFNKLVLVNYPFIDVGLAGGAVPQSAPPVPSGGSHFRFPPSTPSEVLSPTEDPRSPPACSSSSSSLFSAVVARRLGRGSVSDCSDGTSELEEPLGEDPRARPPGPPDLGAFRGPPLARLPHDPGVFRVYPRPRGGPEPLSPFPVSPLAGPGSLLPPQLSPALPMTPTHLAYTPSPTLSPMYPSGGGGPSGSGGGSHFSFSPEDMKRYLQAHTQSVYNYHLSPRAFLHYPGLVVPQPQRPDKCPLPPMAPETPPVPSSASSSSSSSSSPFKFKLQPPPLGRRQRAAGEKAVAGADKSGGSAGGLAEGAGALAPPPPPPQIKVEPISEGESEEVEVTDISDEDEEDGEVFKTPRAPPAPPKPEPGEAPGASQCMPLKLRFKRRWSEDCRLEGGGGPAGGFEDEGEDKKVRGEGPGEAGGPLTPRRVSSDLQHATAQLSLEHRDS
To be noted: protein: recombinant; tags: N-terminal GST; dsDNA, one strand shown. Put shortly: as §1

Another assay has as its target T7, ETV3L (Homo sapiens, UniProt Q6ZN32 1-361).
T7 sequence: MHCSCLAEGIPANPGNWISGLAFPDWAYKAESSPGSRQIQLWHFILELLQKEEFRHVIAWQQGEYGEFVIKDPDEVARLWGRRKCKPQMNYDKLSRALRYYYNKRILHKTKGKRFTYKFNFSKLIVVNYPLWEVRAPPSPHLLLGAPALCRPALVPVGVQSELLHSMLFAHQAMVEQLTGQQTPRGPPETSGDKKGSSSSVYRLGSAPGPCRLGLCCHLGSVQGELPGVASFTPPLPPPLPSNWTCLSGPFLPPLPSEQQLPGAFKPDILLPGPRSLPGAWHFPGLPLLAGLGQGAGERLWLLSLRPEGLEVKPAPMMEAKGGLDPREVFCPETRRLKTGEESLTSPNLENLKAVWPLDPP
To be noted: protein: recombinant; tags: N-terminal GST; dsDNA, one strand shown. The gist of the method: as §1

In the next assay the target is T8, ETS2 (Homo sapiens, UniProt P15036 1-469).
T8 sequence: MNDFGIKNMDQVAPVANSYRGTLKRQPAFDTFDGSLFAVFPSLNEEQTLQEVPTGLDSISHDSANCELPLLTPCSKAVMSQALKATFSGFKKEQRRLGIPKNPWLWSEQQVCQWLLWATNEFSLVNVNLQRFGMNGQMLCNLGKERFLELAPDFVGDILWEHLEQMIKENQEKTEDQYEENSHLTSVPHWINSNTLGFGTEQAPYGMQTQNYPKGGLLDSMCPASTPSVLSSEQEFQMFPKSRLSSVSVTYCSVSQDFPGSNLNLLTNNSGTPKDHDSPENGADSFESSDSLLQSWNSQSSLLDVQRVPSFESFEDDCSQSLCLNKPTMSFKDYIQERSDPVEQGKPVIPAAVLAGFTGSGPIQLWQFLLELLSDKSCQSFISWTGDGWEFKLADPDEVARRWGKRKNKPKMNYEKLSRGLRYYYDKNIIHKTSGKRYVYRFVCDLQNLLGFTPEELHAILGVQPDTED
To be noted: protein: recombinant; tags: N-terminal GST; dsDNA, one strand shown. The gist of the method:
as §1

A further assay concerns the target T9, SPDEF (Homo sapiens, UniProt O95238 1-335).
T9 sequence: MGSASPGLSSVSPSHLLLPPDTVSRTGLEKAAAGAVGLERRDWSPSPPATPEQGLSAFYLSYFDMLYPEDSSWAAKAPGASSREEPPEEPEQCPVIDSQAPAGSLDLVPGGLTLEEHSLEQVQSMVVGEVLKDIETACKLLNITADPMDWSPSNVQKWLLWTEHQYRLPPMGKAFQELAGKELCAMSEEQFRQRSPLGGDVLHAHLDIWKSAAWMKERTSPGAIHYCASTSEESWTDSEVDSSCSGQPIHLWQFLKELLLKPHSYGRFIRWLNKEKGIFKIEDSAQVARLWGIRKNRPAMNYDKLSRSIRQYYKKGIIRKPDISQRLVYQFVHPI
The following applies: protein: recombinant; tags: N-terminal GST; dsDNA, one strand shown. The gist of the method: as §1

The target in a further assay is T10, ETV7 (Homo sapiens, UniProt Q9Y603 1-341).
T10 sequence: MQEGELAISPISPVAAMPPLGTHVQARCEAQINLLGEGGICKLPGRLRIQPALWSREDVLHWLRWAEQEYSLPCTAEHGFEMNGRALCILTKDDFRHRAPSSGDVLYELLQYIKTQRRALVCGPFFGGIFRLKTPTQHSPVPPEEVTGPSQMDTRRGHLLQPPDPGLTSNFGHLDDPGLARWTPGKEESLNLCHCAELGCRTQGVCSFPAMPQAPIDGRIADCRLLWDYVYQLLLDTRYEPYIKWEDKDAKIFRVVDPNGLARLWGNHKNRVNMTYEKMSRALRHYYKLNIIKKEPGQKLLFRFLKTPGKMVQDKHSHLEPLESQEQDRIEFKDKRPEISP
To be noted: protein: recombinant; tags: N-terminal GST; dsDNA, one strand shown. The gist of the method:
as §1

Another assay concerns the target T11, ELF5 (Homo sapiens, UniProt Q9UKW6-2 1-255).
T11 sequence: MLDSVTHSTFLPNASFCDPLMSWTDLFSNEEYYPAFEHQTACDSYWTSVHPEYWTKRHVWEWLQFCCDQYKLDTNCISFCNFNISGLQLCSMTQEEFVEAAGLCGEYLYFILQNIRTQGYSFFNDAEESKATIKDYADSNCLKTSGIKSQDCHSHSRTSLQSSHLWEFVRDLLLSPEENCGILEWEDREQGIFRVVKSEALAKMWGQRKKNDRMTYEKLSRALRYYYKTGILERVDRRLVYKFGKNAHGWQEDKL
To be noted: protein: recombinant; tags: N-terminal GST; dsDNA, one strand shown. Put shortly:
as §1

Another assay deals with T12, ETV3 (Homo sapiens, UniProt P41162-2 1-143).
T12 sequence: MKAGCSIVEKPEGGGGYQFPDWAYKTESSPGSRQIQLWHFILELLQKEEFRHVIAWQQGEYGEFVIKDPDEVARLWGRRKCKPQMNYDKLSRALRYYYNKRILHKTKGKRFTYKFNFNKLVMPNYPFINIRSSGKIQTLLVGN
The following applies: protein: recombinant; tags: N-terminal GST; dsDNA, one strand shown. The gist of the method: as §1

The next assay has as its target ETV6 (Homo sapiens, UniProt P41212 1-452). The following applies: protein: recombinant; tags: N-terminal GST; dsDNA, one strand shown. The gist of the method: as §1

Sequence of ETV6 (P41212 whole entry): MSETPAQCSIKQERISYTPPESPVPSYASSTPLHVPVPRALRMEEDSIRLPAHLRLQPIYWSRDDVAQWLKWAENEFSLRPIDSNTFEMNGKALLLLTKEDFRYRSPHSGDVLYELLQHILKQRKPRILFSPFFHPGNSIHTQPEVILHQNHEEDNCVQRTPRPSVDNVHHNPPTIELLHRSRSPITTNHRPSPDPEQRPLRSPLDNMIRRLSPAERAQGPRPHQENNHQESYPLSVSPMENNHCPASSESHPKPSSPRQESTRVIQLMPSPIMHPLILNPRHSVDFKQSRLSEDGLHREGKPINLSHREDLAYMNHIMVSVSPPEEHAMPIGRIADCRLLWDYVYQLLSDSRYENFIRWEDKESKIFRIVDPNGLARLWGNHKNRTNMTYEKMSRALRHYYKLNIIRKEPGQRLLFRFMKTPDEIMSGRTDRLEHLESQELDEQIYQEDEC
Sequence of CRX (O43186 whole entry): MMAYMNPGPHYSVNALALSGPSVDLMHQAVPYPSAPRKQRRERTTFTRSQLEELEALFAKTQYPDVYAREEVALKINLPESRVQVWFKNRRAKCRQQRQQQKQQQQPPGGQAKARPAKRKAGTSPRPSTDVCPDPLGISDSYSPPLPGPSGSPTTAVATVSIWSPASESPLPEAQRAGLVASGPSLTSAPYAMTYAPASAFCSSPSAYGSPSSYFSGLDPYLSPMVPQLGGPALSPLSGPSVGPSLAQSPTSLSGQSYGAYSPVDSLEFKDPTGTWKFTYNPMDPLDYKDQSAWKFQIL
Sequence of ETV1 (P50549 whole entry): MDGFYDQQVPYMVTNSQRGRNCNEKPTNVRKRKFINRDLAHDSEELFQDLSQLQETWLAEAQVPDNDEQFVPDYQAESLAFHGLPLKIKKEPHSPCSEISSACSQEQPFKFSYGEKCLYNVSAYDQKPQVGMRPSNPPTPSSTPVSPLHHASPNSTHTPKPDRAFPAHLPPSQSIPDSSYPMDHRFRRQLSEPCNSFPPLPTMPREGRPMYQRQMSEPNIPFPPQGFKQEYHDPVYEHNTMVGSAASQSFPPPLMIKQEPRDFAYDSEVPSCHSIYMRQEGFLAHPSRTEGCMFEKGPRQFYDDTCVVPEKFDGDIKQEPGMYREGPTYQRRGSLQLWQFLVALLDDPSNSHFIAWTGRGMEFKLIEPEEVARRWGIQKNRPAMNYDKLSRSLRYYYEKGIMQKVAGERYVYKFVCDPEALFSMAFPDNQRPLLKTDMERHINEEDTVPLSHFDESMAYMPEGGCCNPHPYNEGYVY
Sequence of HSF1 (Q00613 whole entry): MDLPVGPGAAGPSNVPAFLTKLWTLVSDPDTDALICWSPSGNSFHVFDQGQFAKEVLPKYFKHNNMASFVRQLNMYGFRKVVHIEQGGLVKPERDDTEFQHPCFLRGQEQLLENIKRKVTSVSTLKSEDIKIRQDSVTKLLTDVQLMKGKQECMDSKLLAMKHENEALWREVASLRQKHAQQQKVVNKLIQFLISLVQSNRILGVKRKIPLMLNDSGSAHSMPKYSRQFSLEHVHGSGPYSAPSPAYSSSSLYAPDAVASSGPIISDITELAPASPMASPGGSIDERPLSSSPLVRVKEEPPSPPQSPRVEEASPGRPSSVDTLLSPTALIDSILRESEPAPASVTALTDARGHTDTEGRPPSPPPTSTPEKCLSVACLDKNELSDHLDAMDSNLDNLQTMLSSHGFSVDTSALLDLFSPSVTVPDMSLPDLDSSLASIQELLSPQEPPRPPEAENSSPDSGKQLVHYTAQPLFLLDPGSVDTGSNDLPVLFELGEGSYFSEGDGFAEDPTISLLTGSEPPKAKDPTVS
Sequence of ETV5 (P41161 whole entry): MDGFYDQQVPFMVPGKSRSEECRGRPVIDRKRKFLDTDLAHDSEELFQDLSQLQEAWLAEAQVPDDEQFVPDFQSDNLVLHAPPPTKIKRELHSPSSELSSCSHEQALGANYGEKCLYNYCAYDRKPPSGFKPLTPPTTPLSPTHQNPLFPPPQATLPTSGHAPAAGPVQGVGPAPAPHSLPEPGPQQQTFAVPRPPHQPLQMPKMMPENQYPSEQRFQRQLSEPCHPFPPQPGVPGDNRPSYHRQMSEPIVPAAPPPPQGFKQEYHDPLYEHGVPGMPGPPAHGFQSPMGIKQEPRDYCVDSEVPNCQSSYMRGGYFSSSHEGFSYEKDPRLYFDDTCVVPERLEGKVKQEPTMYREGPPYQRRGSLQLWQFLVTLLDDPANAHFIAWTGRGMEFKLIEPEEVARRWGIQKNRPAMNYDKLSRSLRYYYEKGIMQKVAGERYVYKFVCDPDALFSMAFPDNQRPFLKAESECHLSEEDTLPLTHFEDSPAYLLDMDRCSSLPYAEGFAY
Sequence of ELF4 (Q99607 whole entry): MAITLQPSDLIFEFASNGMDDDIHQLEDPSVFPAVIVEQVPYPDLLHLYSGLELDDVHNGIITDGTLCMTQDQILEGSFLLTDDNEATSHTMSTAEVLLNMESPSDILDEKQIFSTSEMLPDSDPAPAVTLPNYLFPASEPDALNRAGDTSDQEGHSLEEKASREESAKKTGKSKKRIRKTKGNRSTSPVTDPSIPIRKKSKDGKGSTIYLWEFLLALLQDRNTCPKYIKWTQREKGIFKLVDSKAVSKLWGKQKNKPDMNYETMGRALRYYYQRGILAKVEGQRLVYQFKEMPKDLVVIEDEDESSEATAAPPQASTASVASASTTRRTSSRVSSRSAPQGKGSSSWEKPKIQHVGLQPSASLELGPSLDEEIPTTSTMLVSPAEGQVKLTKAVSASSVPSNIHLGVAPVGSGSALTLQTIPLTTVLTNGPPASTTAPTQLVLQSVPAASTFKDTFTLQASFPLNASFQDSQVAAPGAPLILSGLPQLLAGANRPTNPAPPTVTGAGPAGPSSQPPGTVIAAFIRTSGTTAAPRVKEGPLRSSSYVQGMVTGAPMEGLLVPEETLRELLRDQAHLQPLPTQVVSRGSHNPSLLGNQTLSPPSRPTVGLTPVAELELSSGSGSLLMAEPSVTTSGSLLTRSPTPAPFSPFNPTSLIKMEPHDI

CAATAA: the binding signal in the assay with FEV is 1.1 fold enrichment (6-mer frequency, TF over GST control); with ETV5, 1.14 fold enrichment (6-mer frequency, TF over GST control); in the assay with HSF1, 1.24 fold enrichment (6-mer frequency, TF over GST control); in the assay with SPIC it was 1.2 fold enrichment (6-mer frequency, TF over GST control); with ELF4, 1.16 fold enrichment (6-mer frequency, TF over GST control); with ELK4, 1.14 fold enrichment (6-mer frequency, TF over GST control). Moreover, the binding signal with ETV2 is 1.14 fold enrichment (6-mer frequency, TF over GST control); in the assay with ELF3, 1.27 fold enrichment (6-mer frequency, TF over GST control); in the assay with CRX, 1.46 fold enrichment (6-mer frequency, TF over GST control); with ETV1, 1.11 fold enrichment (6-mer frequency, TF over GST control); with ERF it was 1.15 fold enrichment (6-mer frequency, TF over GST control); with ETV3L, 1.13 fold enrichment (6-mer frequency, TF over GST control). In addition, the binding signal with ETS2 was 1.19 fold enrichment (6-mer frequency, TF over GST control); with SPDEF it was 1.05 fold enrichment (6-mer frequency, TF over GST control); with ETV7, 1.06 fold enrichment (6-mer frequency, TF over GST control); with ELF5, 1.06 fold enrichment (6-mer frequency, TF over GST control); with ETV3 it was 1.14 fold enrichment (6-mer frequency, TF over GST control); with ETV6, 1.12 fold enrichment (6-mer frequency, TF over GST control).
